Test [1] deals with Luciferin 4-monooxygenase (Photinus pyralis) (UniProt P08659). Description: Biochemical firefly luciferase enzyme assay for NPC (AID 624030). Note: nearly all actives have a fitted effect of over 70% in size. Note: potency is the fitted concentration of half-maximal effect. Conditions: purified P. pyralis luciferase, luminescence, 5 min; series mostly up to 58.6 µM. In short, it runs like this:
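Counter-screen for direct inhibition of the luciferase enzyme by approved-drug library compounds, run at 10 nM enzyme in 50 mM Tris acetate (final). Luminescence was read within 5 min of enzyme-buffer addition and normalized to PTC124 versus DMSO (0%).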

Test [2] is described as follows: S16 Schwann cell PMP22 intronic element firefly luciferase assay (AID 624032). Note: nearly all actives have a fitted effect of over 30% in size. Note: potency is the fitted concentration of half-maximal effect. To be noted: S16 rat Schwann cells, PMP22 element FLuc, 24 h; series mostly up to 57.5 µM. Put shortly:
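Rat S16 Schwann cells stably carrying a PMP22 intronic element-driven Fluc reporter were seeded overnight, then exposed to compounds for 24 h at 37 °C. Luminescence was normalized to PTC124 (positive control) and DMSO (0% activity).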

Test [3] is described as follows: S16 Schwann cell PMP22 intronic element beta-lactamase assay (AID 624044; calls by dose curve; note: nearly all actives have a fitted effect of over 15% in size; note: potency is the fitted concentration of half-maximal effect). To be noted: S16 rat Schwann cells, PMP22 element beta-lactamase FRET, 24 h; series mostly up to 38.3 µM. Put shortly: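 Beta-lactamase reporter under a PMP22 intronic regulatory element in stable S16 rat Schwann cells; 24 h compound exposure. 460 nm blue signal normalized between DMSO (0%) and potassium clavulanate, with 535 nm FRET tracking viability; curves classed by r2 and response.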

The target in test [4] is Glutaminase kidney isoform, mitochondrial (Homo sapiens) (UniProt O94925). In words: qHTS for Inhibitors of Glutaminase (GLS): LOPAC Validation (AID 624146).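 Note: glutamate product detected by oxidase and peroxidase coupled Amplex red fluorescence gain; nearly all actives have a fitted effect of over 60% in size.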 To be noted: glutaminase enzyme activity inhibition; series mostly up to 46.1 µM. In short, it runs like this: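 Read-out is an Amplex red fluorescence increase coupled through glutamate oxidase and HRP, measured before and after 30 min room-temperature incubation. hKGA is in 45 mM KH2PO4 (pH 8.2) with 0.02% Tween-20; glutamine added as 1mM solution.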
(In qHTS, concentration-response curves come from the screen itself.)

Test [5] can be described thus: qHTS of Trypanosoma Brucei Inhibitors: LOPAC Validation (AID 624147). To be noted: purified enzyme assay, luminescence, 45 min; series mostly up to 57.5 µM. Put shortly: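 ADP (130 uM final) triggers the TbPYK reaction after compound addition; incubation is 45 min at room temperature. Kinase-Glo Plus is then added and luminescence imaged. Normalized data are fitted to concentration-effect curves.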

The target of test [6] is Glucagon-like peptide 1 receptor (Homo sapiens) (UniProt P43220). Description: qHTS of GLP-1 Receptor Agonists: LOPAC Validation (AID 624148).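 Note: higher luminescence signal means agonism.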 To be noted: GLP-1R agonist cell assay; series mostly up to 46.1 µM. In short, it runs like this: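 HEK293 cells stably co-expressing a cAMP-responsive luciferase reporter and a hypersensitive GLP-1R were plated 12 h at 37 °C and exposed to compounds for 4-6 hr at 37 °C, 5% CO2. Luminescence was read 12 min after adding detection reagent.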

Test [7] in a line: qHTS of Nrf2 Activators: LOPAC Validation (AID 624149). To be noted: Nrf2/ARE reporter cell assay; series mostly up to 46.1 µM. Put shortly: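 AREc32_Fluc cells, 1000/well, OPTI-MEM + 5% FBS, o/n 37 deg C 5% CO2; compound pin-transfer, 24 hr 37 deg C; Steady-Glo 30 min RT, luminescence read.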
Test [8] can be described thus: HTS Assay for Allosteric Antagonists of the Human D2 Dopamine Receptor: Hit Validation in HTRF (AID 624455). To be noted: Cells stably expressing D1 dopamine receptor, inhibition mode; series mostly up to 46.1 µM. In short, it runs like this:
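HTRF read-out; cells stably expressing D1 receptor; hits scored for inhibition of D1-mediated response. Primary screen: calcium flux, force-coupled inducible Hek293 Trex D2 line, antagonism vs EC80 dopamine.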

A short description of test [9]: S16 Schwann cell viability assay (CellTiter-Glo assay) (AID 624031).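 Note: native untransfected S16 rat Schwann cells; cellular ATP luminescence as a viability measure; nearly all actives have a fitted effect of over 70% in size.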 To be noted: S16 rat Schwann cells viability, 24 h; series mostly up to 57.5 µM. Put shortly:
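Rat S16 Schwann cells without reporter constructs received compound or DMSO for 24 h at 37 °C under 5% CO2. Cellular ATP was then quantified by CellTiter-Glo luminescence, with vehicle wells defined as 0% activity and cell-free wells as reference.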
For orientation: In ATP-based viability assays light output follows the ATP content of the culture.

Test [10] in a line: qHTS assay for small molecule agonists of the antioxidant response element (ARE) signaling pathway (AID 651741; active = well fitted activation curve with a large enough effect in the signal ratio; the % refers to the signal ratio; note: potency is the fitted concentration of half-maximal effect). Conditions: HepG2 ARE-bla reporter, beta-lactamase FRET ratio, 16 h; series mostly up to 96 µM. In short, it runs like this: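 Beta-lactamase reporter expression driven by the antioxidant response element in HepG2 cells was detected by fluorescence with LiveBLAzer B/G FRET substrate (2 h, room temperature) following 16 h compound treatment at 37 C.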

Records with an inconclusive call do not appear. Active and inactive are the calls of the source. Unless noted, calls come from the whole dose curve; as a rule, active = well fitted curve in the direction sought with a large enough effect; inconclusive = small, poorly fitted or top-dose-only effect, or another doubt; inactive = no such curve, though single readings can be large; an effect the other way counts as inactive or inconclusive.

Luciferin 4-monooxygenase (Photinus pyralis), sequence (P08659 whole entry, looked up): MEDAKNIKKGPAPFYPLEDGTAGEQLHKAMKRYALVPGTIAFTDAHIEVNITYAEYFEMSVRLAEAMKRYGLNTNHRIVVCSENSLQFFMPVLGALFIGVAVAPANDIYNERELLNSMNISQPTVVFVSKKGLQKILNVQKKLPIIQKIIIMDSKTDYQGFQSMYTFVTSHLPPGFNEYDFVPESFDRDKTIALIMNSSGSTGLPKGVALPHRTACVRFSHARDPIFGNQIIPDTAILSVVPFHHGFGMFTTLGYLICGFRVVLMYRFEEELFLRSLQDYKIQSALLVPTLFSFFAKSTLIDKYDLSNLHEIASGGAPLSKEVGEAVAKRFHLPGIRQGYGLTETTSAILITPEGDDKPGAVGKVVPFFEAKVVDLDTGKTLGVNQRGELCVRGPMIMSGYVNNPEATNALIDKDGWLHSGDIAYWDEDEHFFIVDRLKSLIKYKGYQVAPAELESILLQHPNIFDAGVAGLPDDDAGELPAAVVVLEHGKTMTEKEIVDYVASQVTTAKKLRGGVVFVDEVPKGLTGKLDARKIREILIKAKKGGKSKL
Glutaminase kidney isoform, mitochondrial (Homo sapiens), sequence (O94925 whole entry, looked up, canonical isoform): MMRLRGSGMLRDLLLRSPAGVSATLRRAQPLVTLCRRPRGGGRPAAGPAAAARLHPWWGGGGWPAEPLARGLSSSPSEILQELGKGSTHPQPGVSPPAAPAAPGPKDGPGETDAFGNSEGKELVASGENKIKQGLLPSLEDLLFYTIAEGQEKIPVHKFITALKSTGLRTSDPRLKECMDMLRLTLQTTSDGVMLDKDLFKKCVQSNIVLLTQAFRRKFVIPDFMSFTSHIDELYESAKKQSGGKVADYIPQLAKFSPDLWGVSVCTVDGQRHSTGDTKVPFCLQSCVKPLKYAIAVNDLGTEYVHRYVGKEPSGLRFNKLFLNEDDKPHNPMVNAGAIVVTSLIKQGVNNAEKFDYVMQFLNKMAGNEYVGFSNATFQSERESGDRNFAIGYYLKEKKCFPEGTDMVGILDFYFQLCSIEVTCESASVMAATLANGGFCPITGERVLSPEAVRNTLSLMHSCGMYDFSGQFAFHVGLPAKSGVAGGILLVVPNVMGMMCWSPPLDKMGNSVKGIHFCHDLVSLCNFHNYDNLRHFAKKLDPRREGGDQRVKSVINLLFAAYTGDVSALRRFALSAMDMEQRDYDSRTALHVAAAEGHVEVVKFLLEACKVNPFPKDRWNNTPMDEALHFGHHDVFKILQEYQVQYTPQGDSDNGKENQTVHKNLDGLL
Glucagon-like peptide 1 receptor (Homo sapiens), sequence (P43220 whole entry, looked up): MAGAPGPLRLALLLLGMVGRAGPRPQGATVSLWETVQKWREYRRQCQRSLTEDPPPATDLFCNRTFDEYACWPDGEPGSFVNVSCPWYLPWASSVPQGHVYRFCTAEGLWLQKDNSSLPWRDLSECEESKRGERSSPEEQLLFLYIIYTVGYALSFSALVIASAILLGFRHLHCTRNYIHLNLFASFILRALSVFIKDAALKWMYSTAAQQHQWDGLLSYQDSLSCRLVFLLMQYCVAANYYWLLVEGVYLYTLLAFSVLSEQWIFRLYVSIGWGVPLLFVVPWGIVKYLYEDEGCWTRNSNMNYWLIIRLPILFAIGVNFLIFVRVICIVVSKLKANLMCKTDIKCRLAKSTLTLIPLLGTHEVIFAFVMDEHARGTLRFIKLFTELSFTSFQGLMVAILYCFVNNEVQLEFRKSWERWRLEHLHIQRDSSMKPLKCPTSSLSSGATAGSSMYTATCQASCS

Regarding `Nc1ccc(C(=O)NCC(=O)O)cc1`, the Potency entry in [1] and in test [2] was “inactive” throughout.
For `Cc1cc2c(OCC(CNC(C)(C)C)OC(=O)c3ccccc3)cccc2[nH]1` (stereo not given), the Potency result in [1] and in test [3] was “inactive” throughout. Moreover, the Potency in test [2] is 18.1 µM (active).
In the case of `C=C[C@@]1(C)CC(=O)[C@]2(O)[C@@]3(C)[C@@H](O)CCC(C)(C)[C@@H]3[C@H](O)[C@H](OC(C)=O)[C@@]2(C)O1`, the Potency result in test [1] is “inactive”. The Potency in test [2] is 0.361 µM (active); in test [3], 0.707 µM (active).
For `CC1CCc2c(N3CCC(O)CC3)c(F)cc3c(=O)c(C(=O)O)cn1c23` (stereo not given), the Potency result in test [1] and in test [2] was “inactive” each time.
Take `CN(Cc1ccc(C(C)(C)C)cc1)Cc1cccc2ccccc12`: the Potency entry in [1], in [2] and in [3] was “inactive” in each case.
For `Cc1cc(CC(=O)O)c(C)n1-c1ccc(Cl)cc1`, the Potency entry in test [1] and in test [2] was “inactive” each time.
Consider `COc1ccc2c(c1)c1c3n2CCN(C)C3=NCC1`, for which the Potency result in test [1] and in [2] was “inactive” throughout.
For `O=C(O)C(Cc1cc(I)c(O)c(I)c1)c1ccccc1` (stereo not given), the Potency entry in test [1], in [2] and in test [3] was “inactive” throughout.
Regarding `C#C[C@]1(O)CC[C@H]2[C@@H]3CCc4cc(OC)ccc4[C@H]3CC[C@@]21C`, the Potency entry in test [1], in [2] and in [3] was “inactive” in each case.
With `O=C1C(CCS(=O)c2ccccc2)C(=O)N(c2ccccc2)N1c1ccccc1` (stereo not given), the Potency entry in test [1], in [2] and in test [3] was “inactive” in each case.
As to `CC(=O)O[C@H]1C[C@@H]2CC[C@@H]3[C@H](CC[C@@]4(C)[C@H]3C[C@H]([N+]3(C)CCCCC3)[C@@H]4OC(C)=O)[C@@]2(C)C[C@@H]1N1CCCCC1`, the Potency result in test [1] and in test [2] was “inactive” in each case.
With `NCCNC(=O)c1ccc(Cl)cn1`, the Potency result in [1] and in [2] was “inactive” each time.
Consider `CN1CCN(CCC(=O)N2c3ccccc3Sc3ccc(C(F)(F)F)cc32)CC1`, for which the Potency entry in [1], in [2] and in test [3] was “inactive” throughout.
As for `CC(C)NCC(O)c1ccc2ccccc2c1` (stereo not given), the Potency result in test [1] and in test [2] was “inactive” each time.
`CC(=O)NCCCCCC(=O)O`: the Potency result in test [1] and in test [2] was “inactive” throughout.
For the molecule `CCCCCCCC/C=C\CCCCCCCCN`, the Potency result in [1] and in [2] was “inactive” in each case.
Consider `CN(CCCN1c2ccccc2CCc2ccccc21)CC(=O)c1ccc(Cl)cc1`, for which the Potency result in test [1] and in test [3] was “inactive” throughout.
Regarding `CCCCCCCCCCCCCC[N+](C)(C)Cc1ccccc1`, the Potency result in [1] and in [3] was “inactive” each time. Moreover, the Potency in test [2] is 32.2 µM (active).
`Cc1ccc2c(Br)cc(Br)c(O)c2n1`: the Potency result in test [1] and in test [2] was “inactive” in each case. Also, the Potency in [3] was 17.8 µM (active).
As for `CCNC(=O)/C=C/c1cccc(Br)c1`, the Potency result in test [2] is “inactive”.
Regarding `CN=C(N)NCCC[C@H](N)C(=O)O`, in test [1], the Potency entry is “inactive”. For the same molecule, the call in [4], in [5], in [6], in test [7] and in test [8] was inactive.
As to `Cc1ccc(-c2ncc(Cl)cc2-c2ccc(S(C)(=O)=O)cc2)cn1`, the Potency result in [1] and in test [3] was “inactive” each time.
As to `O=[N+]([O-])c1cccc(S(=O)(=O)NCCNS(=O)(=O)c2cccc([N+](=O)[O-])c2)c1`, the Potency entry in [1], in [2] and in test [3] was “inactive” throughout.
In the case of `CC(C)=CCOc1ccc(/C=C/C(=O)c2ccc(OCC=C(C)C)cc2OCC(=O)O)cc1`, the Potency entry in test [9] and in [3] was “inactive” throughout.
As for `O=C(Nc1ncc([N+](=O)[O-])s1)c1cccs1`, the Potency in test [1] is 3.61 µM (active). Besides, the Potency entry in test [2] and in test [3] was “inactive” each time.
Turning to `CC(=O)NO`, the Potency entry in test [1], in test [2] and in test [3] was “inactive” throughout.
Take `NCCNc1cccc2ccccc12`: the Potency result in test [1], in test [3] and in test [10] was “inactive” in each case.
As for `CN1CCc2cccc3c2[C@H]1Cc1ccc(O)c(O)c1-3`, the Potency in test [2] is 14.4 µM (active). Also, the Potency entry in test [3] was “inactive”.
Regarding `NCc1ccccc1Sc1ccccc1CO`, the Potency entry in test [1], in test [2] and in test [3] was “inactive” in each case.
On to `CCC(CC)(CC(=O)Nc1cccc(/C=C/c2nc(C3CCC3)cs2)c1)C(=O)O`, for which, in test [1], the Potency is 5.73 µM (active). The Potency entry in [2] and in test [3] was “inactive” in each case.
With `N/C(=N\N=C\c1ccc(Cl)cc1)N/N=C/c1ccc(Cl)cc1`, the Potency entry in [9], in test [2] and in test [3] was “inactive” in each case.
On to `CN1CCN(C2=Nc3ccccc3Sc3ccc(Cl)cc32)CC1`, for which the Potency result in test [2] is “inactive”.
On to `O=C(NCCc1c[nH]c2ccccc12)c1cccnc1`, for which the Potency result in test [9], in test [2] and in test [3] was “inactive” throughout.
As to `C#C[C@]1(O)CC[C@H]2[C@@H]3CCC4=CC(=O)CC[C@@H]4[C@H]3CC[C@@]21CC`, the Potency entry in test [1] and in [3] was “inactive” each time. Moreover, the Potency in test [2] is 20.3 µM (active).
For the molecule `CC(=O)Nc1ncc([N+](=O)[O-])s1`, the Potency result in test [1], in test [2] and in test [3] was “inactive” in each case.
With `CCOc1cc(OCC)c(C(=O)CCC(=O)O)cc1OCC`, the Potency entry in [9] was “inactive”.
In the case of `CCOc1ccccc1C(N)=O`, the Potency result in [1], in [2] and in test [10] was “inactive” throughout.
Take `O=C(CN1CCN(Cc2ccc3c(c2)OCO3)CC1)N1c2ccccc2Sc2ccccc21`: the Potency entry in test [1] and in [3] was “inactive” throughout. In addition, the Potency in test [2] was 12.8 µM (active).
In the case of `CC1(C)OC[C@@H]2O[C@@]3(C(=O)O)OC(C)(C)O[C@H]3[C@@H]2O1`, the Potency result in [10] is “inactive”.
As for `Oc1c(Cl)cc(Cl)c(Cl)c1Cc1c(O)c(Cl)cc(Cl)c1Cl`, the Potency result in test [9] is “inactive”. In addition, the Potency is 1.61 µM (active) in test [2] and 6.86 µM (active) in test [10].
Consider `CCc1oc2ccccc2c1C(=O)c1cc(I)c(O)c(I)c1`, for which, in test [3], the Potency entry was “inactive”.
In the case of `OC[C@H]1O[C@@H]2O[C@H]3[C@H](O)[C@@H](O)[C@@H](O[C@H]4[C@H](O)[C@@H](O)[C@@H](O[C@H]5[C@H](O)[C@@H](O)[C@@H](O[C@H]6[C@H](O)[C@@H](O)[C@@H](O[C@H]7[C@H](O)[C@@H](O)[C@@H](O[C@H]8[C@H](O)[C@@H](O)[C@@H](O[C@H]1[C@H](O)[C@H]2O)O[C@@H]8CO)O[C@@H]7CO)O[C@@H]6CO)O[C@@H]5CO)O[C@@H]4CO)O[C@@H]3CO`, the Potency result in [1], in [2] and in [10] was “inactive” in each case.
As for `COc1ccc(C(=O)c2ccccc2)c(O)c1`, the Potency entry in [9] and in [2] was “inactive” each time.
For the molecule `CCCCOC(=O)CC(CC(=O)OCCCC)(OC(C)=O)C(=O)OCCCC`, the Potency entry in [10] was “inactive”.
As for `O=C(O)C1(C(=O)O)CCC1.[NH2-].[NH2-].[Pt+2]`, the Potency result in test [9], in [2] and in test [3] was “inactive” each time.
Take `NC(=O)n1c(O)c(C(=O)c2cccs2)c2cc(Cl)ccc21`: the Potency result in test [3] was “inactive”.
Turning to `Cc1cc(-c2ccccc2)nnc1NCCN1CCOCC1`, the Potency result in test [9], in [2] and in test [3] was “inactive” each time.
In the case of `NC(=S)N/N=C/c1cccnc1`, the Potency entry in [1], in test [2] and in test [3] was “inactive” in each case.
As to `CC1=C(C(=O)O)N2C(=O)[C@@H](NC(=O)[C@H](N)c3ccccc3)[C@H]2SC1`, the Potency entry in test [9] and in [2] was “inactive” in each case.
For `NC(N)=NCc1cccc(I)c1`, the Potency entry in test [1], in test [2] and in test [3] was “inactive” each time. In addition, the call in [4], in [5], in test [6] and in test [7] was inactive.
Regarding `CCc1oc2ccccc2c1C(=O)c1cc(Br)c(O)c(Br)c1`, the Potency result in test [9] and in test [2] was “inactive” each time.

Source of the values: PubChem BioAssay (NCATS).
